# Screens (PubChem BioAssay)
# Shown are actives, neighbours in structure and some others; about 2.4% of the full set was active somewhere.
# TLR4 MyD88 comp – blocks binding of human TLR4 to MyD88 | O00206+Q99836 | inhibition, % at 8.4 µM | 200,000 tested, 0.18% active | AID 861 | HeLa CL3-4 TLR4/MyD88 BLA complementation, FRET ratio; in the data active = inhibition above about 25%;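 note: 0% = vehicle and 100% = reference inhibitor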
# NOD2 RIPK2 PPI – inhibitors of human NOD2-RIPK2 interaction; AID 624267; 360,000 tested, 0.38% active; O43353; CHO BLA complementation NOD2-RIPK2, CCF4 ratio; inhibition, % at 4.98 µM; in the data active = inhibition above about 21%;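 note: 0% = vehicle only and 100% = reference blocker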
# TLR9-MyD88 block – blocks human TLR9 binding to MyD88 | Q9NR96+Q99836 | CHO BLA complementation TLR9-MyD88, CCF4 FRET ratio | inhibition, % at 4.98 µM | 340,000 tested, 0.21% active | AID 504734;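 active = inhibition above the mean over all tested compounds plus 3 SD, cut at about 21% in these data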;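 note: 0% = DMSO only wells and 100% = clavulanate BLA inhibitor control wells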
# TMEM16A inh – blocks the mouse calcium-activated chloride channel TMEM16A. HEK293 TMEM16A/YFP iodide influx fluorescence, ionomycin. 310,000 tested, 1.2% active. normalized B-score (activity score, 25-100; higher = stronger inhibition) at 10 µM. Q8BHY3;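 active = ratio plate-corrected score three or more library SD toward inhibition, starting fluorescence score within five deviations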;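 note: score derived from kinetic fluorescence span divided by baseline fluorescence per well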
# TMEM16A act – activators or potentiators of mouse TMEM16A chloride channel; HEK293 TMEM16A/YFP-H148Q/I152L, iodide quench fluorescence; active compounds read low; B-score at 10 µM; AID 623877; 340,000 tested, 0.3% active;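 active = fluorescence-ratio B-score plate-corrected deviation score at least 3 library SD below zero, with starting fluorescence score within 5 deviations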;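 note: channel opened by trigger with iodide after compound preincubation; score built on the fluorescence ratio of max minus min over baseline; more negative score means more quench and so TMEM16A activation or potentiation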
# m5-HT2A agonist – agonists of mouse serotonin 5-HT2A receptor (HTR2A). CHO-K1 mHTR2A beta-arrestin complementation, luminescence; percent of 30 µM serotonin response. 360,000 tested, 0.66% active. activation, % at 7.6 µM;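 active = activation above a run cutoff, the mean activation of all tested compounds plus 3 SD, cut at about 14% in these data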;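 note: 0% = plate median of compound wells and 100% = 30 µM serotonin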
# Target sequence (P35363 whole entry, looked up): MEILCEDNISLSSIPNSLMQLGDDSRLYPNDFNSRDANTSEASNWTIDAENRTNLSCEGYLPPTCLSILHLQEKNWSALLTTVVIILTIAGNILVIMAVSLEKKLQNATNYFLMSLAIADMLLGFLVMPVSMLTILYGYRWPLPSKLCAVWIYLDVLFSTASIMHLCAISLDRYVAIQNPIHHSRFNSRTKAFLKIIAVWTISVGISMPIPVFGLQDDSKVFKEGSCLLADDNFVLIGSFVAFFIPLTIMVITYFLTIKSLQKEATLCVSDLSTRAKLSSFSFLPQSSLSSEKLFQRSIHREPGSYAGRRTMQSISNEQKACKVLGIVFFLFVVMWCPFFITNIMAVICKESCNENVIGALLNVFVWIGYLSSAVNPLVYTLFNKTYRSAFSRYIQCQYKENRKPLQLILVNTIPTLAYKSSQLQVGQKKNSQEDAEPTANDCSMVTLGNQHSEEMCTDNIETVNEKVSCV
# TMEM16A reconf – reconfirmed blocker of mouse TMEM16A calcium-activated chloride channel; shares compounds with TMEM16A inh; HEK293 TMEM16A/YFP-H148Q, iodide quench fluorescence; ionomycin added to raise cell calcium; inhibition, % at 10 µM; 2,300 tested, 39% active; AID 652189;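 active = mean duplicate percent inhibition, scaled so buffer wells are 0 and the reference blocker 100, over three buffer SD above buffer mean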
# HEK293 Ca mobil – counter-screen for TMEM16A inhibitors: effect on calcium mobilization; shares compounds with TMEM16A inh; TMEM16A/YFP HEK293, Fluo4 calcium mobilization; calcium response (% of ionomycin), % at 10 µM; 2,300 tested, 2% active;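 active = duplicate-averaged calcium signal over 20% of the ionomycin maximum, relative to buffer baseline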;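 note: each well's signal is peak minus trough fluorescence divided by its pre-addition baseline; 0% = buffer wells and 100% = ionomycin wells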
# Parental YFP cnt – counter-screen for TMEM16A inhibitors: effect in parental YFP-HEK293 cells. shares compounds with TMEM16A inh. YFP ratio F(max-min)/F0 at 10 µM. iodide YFP quench, ionomycin. AID 652233. 2,300 tested, under 10 active;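 active = yellow fluorescent protein signal ratio exceeding the buffer control mean by over 5 SD of those controls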;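 note: ratio is mean of duplicate wells from kinetic YFP trace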
# ClC-1 inh – rat ClC-1 inhibition, TMEM16A specificity screen; ratio percent, % at 10 µM; CHO ClC-1-YFP, iodide influx fluorescence quench; iodide control reads 0, buffer control 100; AID 652236; shares compounds with TMEM16A inh; 2,300 tested, under 10 active;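 active = duplicate-mean ratio percent above the mean of iodide-only control wells, which defines zero, plus 5 of their SD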;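 note: higher percent means stronger block of ClC-1 iodide influx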
# An asterisk follows results filed as active; i = inactive; . = not tested or not shown.
SMILES,TLR4 MyD88 comp,NOD2 RIPK2 PPI,TLR9-MyD88 block,TMEM16A inh,TMEM16A act,m5-HT2A agonist,TMEM16A reconf,HEK293 Ca mobil,Parental YFP cnt,ClC-1 inh
O=C(Cn1ncc(Cl)c(Cl)c1=O)c1ccc2c(c1)OCCO2,.,14,2,.,i,0,.,.,.,.
c1ccc(-c2nnc(N3CCN(c4ccccn4)CC3)c3ccccc23)cc1,-2,-8,3,i,i,9,.,.,.,.
Cc1ccc(C)c(NC(=O)C2CCCN2S(=O)(=O)c2ccc3c(c2)n(C)c(=O)c(=O)n3C)c1 (configuration not stated),12,1,-9,i,i,2,.,.,.,.
O=C(Cc1cccc(F)c1)N1CCCC(CO)(Cc2ccc(F)cc2F)C1 (configuration not stated),.,-11,7,i,i,-4,.,.,.,.
CC1=C(C(=O)N2CCOCC2)CC(CC(=O)NC2CC2)C(=O)N1Cc1ccccc1 (configuration not stated),.,-14,-15,.,.,-2,.,.,.,.
Cc1c(C(C)(C)O)[nH]c2cc(C(F)(F)F)ccc12,.,-3,3,i,i,0,.,.,.,.
COC(=O)CCCC1=CC2=C(c3ccccc3)C(=O)C(C)(OC(=O)C3CCCC3)C(=O)C2=CN1CCN1CCOCC1 (configuration not stated),.,-4,8,i,i,-4,.,.,.,.
CN(CC(=O)Nc1cccc(S(=O)(=O)N2CCOCC2)c1)CC(=O)Nc1ccc(Cl)c(C(F)(F)F)c1,.,-3,-8,25*,i,-6,i,i,-1.3,-10
CCN1C(=O)/C(=C/C=C2/SCCN2C)SC1=S,-12,-3,-2,i,i,7,24%*,i,-0.59,17
CC1CCN(S(=O)(=O)c2cccc(C(=O)O)c2)CC1,-3,-8,11,100*,i,-1,i,i,-0.99,-6
O=C(CC1C=Cc2ccccc2N1C(=O)c1ccccc1)c1ccccc1 (configuration not stated),.,-13,4,100*,i,2,20%*,i,-1.1,-2
Cc1ccc(NC(=S)NNC(=O)c2cccc([N+](=O)[O-])c2)cc1Cl,.,-2,-4,25*,i,-4,24%*,i,-1.1,-18
Cc1ccc(-c2csc(NC(=O)CSc3nc(C)cc(=O)[nH]3)n2)cc1,-2,.,.,i,.,.,.,.,.,.
CCC(C)NS(=O)(=O)c1ccc(S(=O)(=O)N2CCCC3(CCCCC3)C2)cc1 (configuration not stated),0,-6,0,100*,i,-3,52%*,i,-1.1,-30
CCCC(=O)c1ccc(N2CCN(C(=O)c3ccccc3Br)CC2)c(F)c1,2,2,1,100*,i,-1,20%*,i,-0.88,-4
O=C(CCC1COc2ccccc2O1)NCc1ccccc1 (configuration not stated),3,-2,-11,100*,i,-4,i,i,-1.1,-16
Cc1ccc(NC(=O)CN2C(=O)COc3ccc(C)cc32)nc1,-3,9,-2,25*,i,9,i,i,-0.89,-18
Cc1nn(-c2ccccc2)c(C)c1NC(=O)COc1ccccc1C#N,.,-5,-19,.,.,8,.,.,.,.
